Assay [1] can be described thus: Quantitative High-Throughput drug screen in 47 multiple myeloma cell lines against the NCATS MIPE library collection: AMO1_DSMZ cell viability assay (AID 1918927; note: nearly all actives have a fitted effect of over 30% in size). The gist of the method:
(§1)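 Relative luminescence from CellTiter-Glo served as the viability signal, referenced to DMSO-treated (100%) and cell-free medium (0%) controls. Treatment lasted 48 hours at 37C with 500 cells per well.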

Assay [2] can be described thus: Quantitative High-Throughput drug screen in 47 multiple myeloma cell lines against the NCATS MIPE library collection: ARP1_JJKsccF8 cell viability assay (AID 1918928; note: nearly all actives have a fitted effect of over 40% in size). An outline of the steps: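 Myeloma cells at 500 per well in 1536-well format treated with MIPE 4.0 library by pin transfer for 48 h at 37C, 5% CO2. Viability from ATP luminescence (CellTiter-Glo), normalized to DMSO (100%) and media-only (0%) wells.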

Assay [3] can be described thus: Quantitative High-Throughput drug screen in 47 multiple myeloma cell lines against the NCATS MIPE library collection: ARD_JJKsccE7 cell viability assay (AID 1918929). The gist of the method:
as §1

The nature of assay [4]: Quantitative High-Throughput drug screen in 47 multiple myeloma cell lines against the NCATS MIPE library collection: Karpas620_DSMZ cell viability assay (AID 1918959). Note: nearly all actives have a fitted effect of over 30% in size. An outline of the steps:
(§2)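 Luminescent ATP measurement with CellTiter-Glo gives viability, scaled between DMSO-only wells (100%) and media-only wells (0%). Cells, 500 per well, faced library compounds for 48 hours at 37C.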

Assay [5] in a line: Quantitative High-Throughput drug screen in 47 multiple myeloma cell lines against the NCATS MIPE library collection: JIM3_ECACC cell viability assay (AID 1918963; note: nearly all actives have a fitted effect of over 35% in size). The gist of the method:
as §2

The nature of assay [6]: Quantitative High-Throughput drug screen in 47 multiple myeloma cell lines against the NCATS MIPE library collection: JIM1_ECACC cell viability assay (AID 1918964). An outline of the steps:
as §1

Assay [7] in a line: Quantitative High-Throughput drug screen in 47 multiple myeloma cell lines against the NCATS MIPE library collection: INA6_PLB cell viability assay (AID 1918965; note: nearly all actives have a fitted effect of over 55% in size). The gist of the method: (§3)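 Steps: seed 500 cells per well; pin-transfer MIPE 4.0 library; incubate 48 h at 37C, 5% CO2, humidified; add CellTiter-Glo, 5 min room temperature; read luminescence.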
Assay [8] in a line: Quantitative High-Throughput drug screen in 47 multiple myeloma cell lines against the NCATS MIPE library collection: JJN3_DSMZ cell viability assay (AID 1918966; note: nearly all actives have a fitted effect of over 50% in size). The gist of the method: as §1
Assay [9] can be described thus: Quantitative High-Throughput drug screen in 47 multiple myeloma cell lines against the NCATS MIPE library collection: H1112_PLB cell viability assay (AID 1918967; note: nearly all actives have a fitted effect of over 30% in size). The gist of the method: as §1
Assay [10] can be described thus: Quantitative High-Throughput drug screen in 47 multiple myeloma cell lines against the NCATS MIPE library collection: Karpas25_ECACC cell viability assay (AID 1918968; note: nearly all actives have a fitted effect of over 35% in size). The gist of the method:
as §1

A short description of assay [11]: Quantitative High-Throughput drug screen in 47 multiple myeloma cell lines against the NCATS MIPE library collection: KMS26_JCRB cell viability assay (AID 1918975). Note: nearly all actives have a fitted effect of over 45% in size. An outline of the steps: as §3
Assay [12] can be described thus: Quantitative High-Throughput drug screen in 47 multiple myeloma cell lines against the NCATS MIPE library collection: MMM1_PLB cell viability assay (AID 1918976). Note: nearly all actives have a fitted effect of over 35% in size. The following applies: MMM1 myeloma cells viability, CellTiter-Glo, 48 h. An outline of the steps: (§4)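 Inhibition of viability over 48 h was scored by ATP content (CellTiter-Glo) in 500-cell wells. Zero and full viability were defined by media-only and DMSO-only wells.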
For orientation: ATP-based viability assays read luminescence as a measure of living cells.

The nature of assay [13]: Quantitative High-Throughput drug screen in 47 multiple myeloma cell lines against the NCATS MIPE library collection: MOLP8_DSMZ cell viability assay (AID 1918977). Note: nearly all actives have a fitted effect of over 45% in size. The gist of the method: as §4
The nature of assay [14]: Quantitative High-Throughput drug screen in 47 multiple myeloma cell lines against the NCATS MIPE library collection: NCIH929_DSMZ cell viability assay (AID 1918978). Note: nearly all actives have a fitted effect of over 35% in size. An outline of the steps:
as §4

The nature of assay [15]: Quantitative High-Throughput drug screen in 47 multiple myeloma cell lines against the NCATS MIPE library collection: MM1S_ATCC cell viability assay (AID 1918980). Note: nearly all actives have a fitted effect of over 45% in size. The gist of the method:
as §4

The nature of assay [16]: Quantitative High-Throughput drug screen in 47 multiple myeloma cell lines against the NCATS MIPE library collection: MM1R_ATCC cell viability assay (AID 1918981). Note: nearly all actives have a fitted effect of over 35% in size. An outline of the steps:
as §4

Assay [17] in a line: Quantitative High-Throughput drug screen in 47 multiple myeloma cell lines against the NCATS MIPE library collection: KMS28PE_JCRB cell viability assay (AID 1918983). Note: nearly all actives have a fitted effect of over 35% in size. The gist of the method:
as §4

A short description of assay [18]: Quantitative High-Throughput drug screen in 47 multiple myeloma cell lines against the NCATS MIPE library collection: KMS20_JCRB cell viability assay (AID 1918973). Note: nearly all actives have a fitted effect of over 45% in size. The gist of the method: as §1
Assay [19] is described as follows: Quantitative High-Throughput drug screen in 47 multiple myeloma cell lines against the NCATS MIPE library collection: LP1_DSMZ cell viability assay (AID 1918982). Note: nearly all actives have a fitted effect of over 35% in size. The gist of the method:
as §4

Assay [20] in a line: Quantitative High-Throughput drug screen in 47 multiple myeloma cell lines against the NCATS MIPE library collection: KMS21BM_JCRB cell viability assay (AID 1918974). The gist of the method: as §1

Results filed as inconclusive are left out. Active and inactive are the calls of the source. Calls come from the whole dose curve; as a rule, active = well fitted curve in the direction sought with a large enough effect; inconclusive = small, poorly fitted or top-dose-only effect, or another doubt; inactive = no such curve, though single readings can be large; an effect the other way counts as inactive or inconclusive.
Potency is the fitted concentration of half-maximal effect.

As for `COC[C@H]1OC(=O)c2coc3c2[C@@]1(C)C1=C(C3=O)C2CCC(=O)[C@@]2(C)C[C@H]1OC(C)=O` (stereo partly drawn), the Potency in assay [1] is 8.33 µM (active); in assay [2], 1.48 µM (active); in assay [3], 14.8 µM (active); in assay [4] it was 4.69 µM (active); in assay [5] it was 4.69 µM (active); in [6], 8.33 µM (active). The Potency in assay [7] was 2.35 µM (active); in assay [8] it was 10.5 µM (active); in assay [9], 2.64 µM (active); in assay [10], 0.526 µM (active); in [11], 1.18 µM (active); in [12], 2.64 µM (active). Besides, the Potency was 1.32 µM (active) in assay [13]; 0.469 µM (active) in [14]; 14.8 µM (active) in assay [15]; 1.18 µM (active) in assay [16]; 6.62 µM (active) in assay [17].
On to `Fc1ccc(C(OCCN2CCN(CCCc3ccccc3)CC2)c2ccc(F)cc2)cc1`, for which the Potency entry in assay [1], in assay [4] and in assay [6] was “inactive” in each case. Moreover, the Potency is 20.9 µM (active) in assay [2]; 13.2 µM (active) in assay [5]; 13.2 µM (active) in assay [7]; 23.5 µM (active) in [8]; 13.2 µM (active) in [9]; 8.33 µM (active) in [10]. The Potency in assay [18] was 9.35 µM (active); in [11], 16.6 µM (active); in assay [12] it was 14.8 µM (active); in assay [14], 13.2 µM (active); in assay [15], 18.7 µM (active); in [16] it was 16.6 µM (active). Also, the Potency is 18.7 µM (active) in assay [19] and 23.5 µM (active) in assay [17].
As for `COC1(CS(=O)c2ccccc2)CCN(CCc2c[nH]c3ccc(F)cc23)CC1` (stereo not drawn), the Potency result in [2], in [3], in [5], in assay [8], in assay [9] and in [20] was “inactive” in each case. In addition, the Potency result in [11], in assay [13], in assay [14], in [16] and in [19] was “inactive” each time. Besides, the Potency is 9.35 µM (active) in assay [10], 3.72 µM (active) in [12] and 8.33 µM (active) in assay [17].
Regarding `COc1ccc2c(c1OC)CN1CCc3cc4c(cc3C1C2)OCO4` (stereo not drawn), the Potency in [5] was 16.6 µM (active); in assay [7] it was 18.7 µM (active); in [8] it was 16.6 µM (active); in assay [10], 18.7 µM (active); in [12] it was 26.4 µM (active). Also, the Potency result in [9] and in assay [14] was “inactive” in each case.
With `CN(C)[C@@H]1C(=O)C(C(N)=O)=C(O)[C@@]2(O)C(=O)C3=C(O)c4c(O)cccc4[C@@](C)(O)[C@H]3C[C@@H]12`, the Potency result in assay [1], in assay [3], in assay [4], in [6], in assay [9] and in [10] was “inactive” each time. Also, the Potency entry in assay [13] and in [14] was “inactive” each time. Also, the figures for the Potency in assay [2] and in assay [12] were 16.6 µM (active) and 8.33 µM (active), respectively.
As for `CCCC(C)(COC(N)=O)COC(=O)NC(C)C` (stereo not drawn), the Potency entry in assay [1], in assay [2], in assay [4], in assay [6], in assay [7] and in [9] was “inactive” each time. Also, the Potency entry in assay [10], in [11], in [13], in assay [14], in assay [16] and in assay [19] was “inactive” throughout. Further, in [17], the Potency entry is “inactive”.
With `Cc1cccc(C)c1NC(=O)CN1CCCC1=O`, the Potency entry in [2], in assay [3], in assay [4], in [5], in [7] and in assay [9] was “inactive” each time. The Potency result in assay [10], in assay [11], in assay [14], in [16], in assay [19] and in assay [17] was “inactive” each time. Moreover, the Potency in [15] is 0.235 µM (active).
For `CN1CCN(C(=O)O[C@H]2c3nccnc3C(=O)N2c2ccc(Cl)cn2)CC1`, the Potency result in assay [1], in assay [4], in [5], in assay [6], in [7] and in [9] was “inactive” throughout. In addition, the Potency result in [10], in [11], in assay [14], in assay [15], in assay [16] and in assay [19] was “inactive” each time.
In the case of `O=c1[nH]c2ccccc2n1CCCN1CCC(n2c(=O)[nH]c3cc(Cl)ccc32)CC1`, the Potency in [4] is 20.9 µM (active); in assay [7], 18.7 µM (active); in assay [10], 0.0372 µM (active); in assay [20], 118 nM (active); in assay [15] it was 0.0418 µM (active). The Potency result in assay [5], in assay [8], in assay [13], in assay [16] and in assay [17] was “inactive” in each case.
